Test results as given in PubChem BioAssay.
The source made the active and inactive calls. How the calls were made is not given here.

Molecular target: Protein kinase 7 (PK7), Plasmodium falciparum 3D7 (PF3D7_0213400) (UniProt Q7YTF7)
Test: inhibition of Plasmodium PK7 catalytic activity – biochemical, TCAMS antimalarial set, Kinase-Glo luminescence (AID 1159587)
Settings: recombinant PfPK7, Kinase-Glo ATP depletion luminescence

Chain of Protein kinase 7 (PK7), Plasmodium falciparum 3D7 (PF3D7_0213400) (Q7YTF7 1-343): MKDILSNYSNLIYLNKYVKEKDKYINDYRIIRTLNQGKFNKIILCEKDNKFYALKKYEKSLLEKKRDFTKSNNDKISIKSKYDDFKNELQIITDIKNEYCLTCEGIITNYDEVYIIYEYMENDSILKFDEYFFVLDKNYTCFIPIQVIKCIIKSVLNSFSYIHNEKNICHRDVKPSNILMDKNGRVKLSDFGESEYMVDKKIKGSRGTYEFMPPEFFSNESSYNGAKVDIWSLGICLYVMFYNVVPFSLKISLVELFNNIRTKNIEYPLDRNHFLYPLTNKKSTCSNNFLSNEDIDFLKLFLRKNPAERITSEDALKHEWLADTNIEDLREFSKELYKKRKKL

outcome, inactive:
Nc1cc2c(C3CCN(CC4CCN(C(=O)/C=C/c5ccc(Cl)c(Cl)c5)CC4)CC3)c[nH]c2cn1, O=C(Nc1ccc(-c2ccc(-c3nc4ccc(C(F)(F)F)cc4[nH]3)s2)cc1)c1ccoc1, Cc1cccc(CN2CCC(CNC(=O)c3cc4c(-c5ccccc5F)nn(C)c4s3)CC2)c1, CCc1c(CCNC/C=C/C=C/CNCCc2ccc(OC)c(OC)c2CC)ccc(OC)c1OC, CC(C)C(C(=O)n1cc2c(ccc3nc(N)nc(N)c32)n1)C(C)C, Cc1cccc(Nc2nc3nonc3nc2Nc2cccc(Cl)c2Cl)c1C, COc1cccc(CCc2ccc(O)c3c2C[C@H]2C[C@H]4[C@H](N(C)C)C(=O)C(C(N)=O)=C(O)[C@@]4(O)C(=O)C2=C3O)c1, CCOC(=O)c1ccc(NC(=O)N(Cc2ccc(-c3ccc(CN4CCNCC4)cc3)cc2)Cc2cccnc2)cc1, COc1cc(NC(=O)/C=C/c2cc(F)cc(F)c2F)cc(OCCN2CCCCC2)c1, CC(C)Cn1c(N)cc(=O)n(C)c1=O, COc1ccc(-c2nc(NC(=O)Cc3ccc4c(c3)OCCO4)sc2C)cc1, COc1ccc(-c2nc3c(NCc4ccccc4)nccc3[nH]2)c(OC)c1, Cc1cccc(CN2CCC(C(=O)Nc3ccc(-c4nc5ccccc5[nH]4)cc3)CC2)n1, Cc1ccc(C2CCN(CCCCNC(=O)c3ccc(NC(=O)c4ccc(Cl)cc4)cc3)CC2)c(OCC(F)(F)F)c1, CN(C)CC1CCCN1Cc1ccccc1-c1cnn(C)c(=O)c1Oc1ccccc1F (stereo not given), CC(C)(C)OC(=O)NCC(=O)N(Cc1ccccc1)Cc1ccccc1, COc1cc(C(=O)N2CCOC(CCN3CCC[C@H]3C(=O)Nc3ccccc3)(c3ccc(Cl)c(Cl)c3)C2)cc(OC)c1OC (stereo not given in full), O=C(/C=C/c1ccc(Cl)c(Cl)c1)NCCCCCCN1CCCN(C(=O)Nc2ccc(F)c(Cl)c2)CC1, Cc1nc(NCc2ccccc2)cc(NCC(O)c2ccc(O)cc2)n1 (stereo not given), Cc1nc(-c2ccc(-c3ccc(NC(=O)Nc4ccc(I)c(OCCN(C)C)c4)cc3)c(C)c2)no1, Nc1nc(N)c2c(ccc3c2ccn3CCCC2CCCNC2)n1 (stereo not given), CCc1cn2c3c(cc(C(=O)N[C@@H](Cc4ccccc4)[C@H](O)CNC4CCOCC4)cc13)N(C)S(=O)(=O)C2, CNC(=O)/C=C/c1cc(NC(=O)Nc2cc(C)nc3c(F)cccc23)ccc1OC, CC(C)Cn1cc(C2CCN(CCN3CCC(CNC(=O)c4ccc(NC(=O)c5cc(Cl)cc(Cl)c5)cc4)CC3)CC2)c2ccccc21, O=C(NCCCNc1ccnc2cc(Cl)ccc12)c1ccccc1F
